# From PubChem BioAssay AID1345085 (National Center for Advancing Translational Sciences (NCATS), 2018)
# Records with an inconclusive call do not appear. Calls of active or inactive are those of the source. Calls come from the whole dose curve; as a rule, active = well fitted cell-killing curve with a large enough effect; inconclusive = small, poorly fitted or top-dose-only effect, or effect the other way; inactive = no such curve, though single readings can be large or run the other way.
# Test system: Es-2
# Test: Confirmatory qHTS for gynecologic anti-cancer compounds from libraries of approved drugs and bioactive compounds; note: nearly all actives have a fitted effect of over 55% in size
# Conditions: gynecologic cancer cell panel viability, ATPlite luminescence, 48 h; series mostly up to 57.6 µM
# Method in brief: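 Cells (1,000/well) were plated, left 16 h at 37 C/5% CO2, then given compound at 11 concentrations (1:3) from 57.5 uM to 0.977 nM for 48 h. ATPlite luminescence after 15 min at room temperature gave IC50 values.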
# Potency is the fitted concentration of half-maximal effect.
row,Compound,Potency
1,CN(C)CC/C=C1\c2ccccc2COc2ccccc21,inactive
2,CNc1nc(Nc2ccc(C(=O)N3CCOCC3)cc2OC)ncc1Cl,inactive
3,O=C(/C=C/c1cccc(S(=O)(=O)Nc2ccccc2)c1)NO,2.98 µM (active)
4,COc1cc2ncnc(Nc3ccc(F)c(Cl)c3)c2cc1OCCCN1CCOCC1,inactive
5,COc1cc2c(cc1-c1c(C)noc1C)ncc1[nH]c(=O)n(C(C)c3ccccn3)c12 (configuration not stated),2.17 µM (active)
6,Cc1cc(CN2CCN(c3c(Br)cnc4nc(-c5ccc(N6CCN(C)CC6)cc5)[nH]c34)CC2)no1,7.69 µM (active)
7,O=C1c2c(O)ccc(O)c2C(=O)c2c(NCCNCCO)ccc(NCCNCCO)c21,0.968 µM (active)
8,CCN1CCN(Cc2ccc(-c3cc4c(NC(C)c5ccccc5)ncnc4[nH]3)cc2)CC1 (configuration not stated),27.3 µM (active)
9,CCCCc1oc2ccc(NS(C)(=O)=O)cc2c1C(=O)c1ccc(OCCCN(CCCC)CCCC)cc1,24.3 µM (active)
10,Cn1c(=O)c(-c2c(Cl)cccc2Cl)cc2cnc(Nc3cccc(C(=O)O)c3)nc21,2.73 µM (active)
11,Fc1cc(-c2cccc3ncc(-c4cnn(C5CCNCC5)c4)nc23)cc(F)c1CN1CCOCC1,21.7 µM (active)
12,O=c1cc(CN2CCOCC2)occ1OCCCCCSc1ccnc2cc(C(F)(F)F)ccc12,inactive
13,CNc1nccc(-c2cccnc2Oc2cc(C(=O)Nc3cccc(C(F)(F)F)c3)ccc2C)n1,6.11 µM (active)
14,COc1cc(-c2nn(C3CCC(N4CCN(C(C)=O)CC4)CC3)c3ncnc(N)c23)ccc1NC(=O)c1cc2ccccc2n1C (configuration not stated),30.6 µM (active)
15,Cc1nc(Nc2ncc(C(=O)Nc3c(C)cccc3Cl)s2)cc(N2CCN(CCO)CC2)n1,13.7 µM (active)
16,CC(C)n1c(/C=C/[C@@H](O)C[C@@H](O)CC(=O)O)c(-c2ccc(F)cc2)c2ccccc21,5.44 µM (active)
17,CN(C[C@@H]1COCCO1)S(=O)(=O)Nc1ccc2ccc3ncc(-c4cnn(C)c4)cc3c(=O)c2c1,inactive
18,CC1=C(CO)C(=O)O[C@@H]([C@@H](C)[C@H]2CC[C@H]3[C@@H]4C[C@H]5O[C@]56[C@@H](O)C=CC(=O)[C@]6(C)[C@H]4CC[C@]23C)C1,2.66 µM (active)
19,CC(=O)O[C@H]1C(=O)[C@@]2(C)[C@H]([C@H](OC(=O)c3ccccc3)[C@]3(O)C[C@H](OC(=O)[C@H](O)[C@@H](NC(=O)c4ccccc4)c4ccccc4)C(C)=C1C3(C)C)[C@]1(OC(C)=O)CO[C@@H]1C[C@@H]2O,0.0819 µM (active)

row,Compound,Potency
1,COCCOc1ccc2c(c1)ncn2-c1ccc2cccc(N3CCC(N)CC3)c2n1,6.11 µM (active)
2,O=c1c(-c2ccc(O)cc2)coc2cc(O)cc(O)c12,17.2 µM (active)
3,Cc1cnc(Nc2ccc(F)cc2Cl)nc1-c1c[nH]c(C(=O)NC(CO)c2cccc(Cl)c2)c1 (configuration not stated),inactive
4,CC(Oc1ccc2[nH]nc(/C=C/c3cnn(CCO)c3)c2c1)c1c(Cl)cncc1Cl (configuration not stated),4.32 µM (active)
5,CCC1=CC2CN(C1)Cc1c([nH]c3ccccc13)[C@@](C(=O)OC)(c1cc3c(cc1OC)N(C)[C@H]1[C@@](O)(C(=O)OC)[C@H](OC(C)=O)[C@]4(CC)C=CCN5CC[C@]31[C@@H]54)C2 (some centres not stated),0.376 µM (active)
6,Cc1cc(Nc2cc(N3CCN(C)CC3)nc(/C=C/c3ccccc3)n2)n[nH]1,24.3 µM (active)
7,CC(C)C[C@H](NC(=O)[C@H](CCc1ccccc1)NC(=O)CN1CCOCC1)C(=O)N[C@@H](Cc1ccccc1)C(=O)N[C@@H](CC(C)C)C(=O)[C@@]1(C)CO1,3.06 µM (active)
8,O=C(NOC[C@H](O)CO)c1ccc(F)c(F)c1Nc1ccc(I)cc1F,0.344 µM (active)
9,CCN[C@H]1C[C@H](C)S(=O)(=O)c2sc(S(N)(=O)=O)cc21,inactive
10,O=C(c1ccc(F)c(F)c1Nc1ccc(I)cc1F)N1CC(O)([C@@H]2CCCCN2)C1,17.2 µM (active)
11,CCCCN(CCCC)CC(O)c1cc(Cl)cc2c1-c1ccc(Cl)cc1/C2=C/c1ccc(Cl)cc1 (configuration not stated),inactive
12,CN(C)CCC(CSc1ccccc1)Nc1ccc(S(=O)(=O)NC(=O)c2ccc(N3CCN(Cc4ccccc4-c4ccc(Cl)cc4)CC3)cc2)cc1[N+](=O)[O-] (configuration not stated),4.85 µM (active)
13,CCS(=O)(=O)c1cccc(-c2cc(C(=O)NC3CCN(C)CC3)c(C)c3[nH]c4ncc(C)cc4c23)c1,5.99 µM (active)
14,COc1cc(N2CCC(N)CC2)ccc1Nc1ncc(Cl)c(-c2c[nH]c3ccccc23)n1,inactive
15,Cc1csc(NC(=O)c2sc3nc4c(c(C(F)(F)F)c3c2N)CCC4)n1,2.17 µM (active)
16,O=C(NOCC1CC1)c1ccc(F)c(F)c1Nc1ccc(I)cc1Cl,1.53 µM (active)
17,CCCCc1nc2cc(/C=C/C(=O)NO)ccc2n1CCN(CC)CC,1.09 µM (active)
18,Cc1cnc(Nc2cccc(CN3CCOCC3)c2)nc1Nc1cccc(S(=O)(=O)NC(C)(C)C)c1,6.11 µM (active)
